Bioassay records as filed in PubChem.
DSG3 Ab inh – inhibitors of pemphigus antibody binding to human desmoglein-3; P32926; DSG3-coupled beads, scFv-anti-DSG3-GFP binding, flow cytometry; active compounds read low; binding (percent of control), % at 10 µM; 310,000 compounds, 0.48% hits;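 active means binding more than 3 SD below its plate's average and above zero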;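 further: hits lower antibody fragment binding to DSG3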
GRK2 aptamer HTS – inhibitors of human GRK2 displacing RNA aptamer. bead flow cytometry, FAM-aptamer displacement from GRK2. inhibition of aptamer binding, % at 10 µM. 330,000 compounds, 0.59% hits. AID 488847;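 active means inhibition of aptamer binding above 40%, roughly 3 SD of noise, on plates passing a quality check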;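 further: median bead fluorescence of bound FAM aptamer so fluorescent compounds give negative values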
VLA-4 inh – inhibition in a human VLA-4 binding assay | VLA-4 expressing cells, ligand binding flow cytometry | inhibition, % (about 7 µM as worked out from the volumes in the protocol) | 330,000 compounds, 0.2% hits | AID 2557; in the data active means inhibition above about 50%
Target sequence (P13612 whole entry, looked up): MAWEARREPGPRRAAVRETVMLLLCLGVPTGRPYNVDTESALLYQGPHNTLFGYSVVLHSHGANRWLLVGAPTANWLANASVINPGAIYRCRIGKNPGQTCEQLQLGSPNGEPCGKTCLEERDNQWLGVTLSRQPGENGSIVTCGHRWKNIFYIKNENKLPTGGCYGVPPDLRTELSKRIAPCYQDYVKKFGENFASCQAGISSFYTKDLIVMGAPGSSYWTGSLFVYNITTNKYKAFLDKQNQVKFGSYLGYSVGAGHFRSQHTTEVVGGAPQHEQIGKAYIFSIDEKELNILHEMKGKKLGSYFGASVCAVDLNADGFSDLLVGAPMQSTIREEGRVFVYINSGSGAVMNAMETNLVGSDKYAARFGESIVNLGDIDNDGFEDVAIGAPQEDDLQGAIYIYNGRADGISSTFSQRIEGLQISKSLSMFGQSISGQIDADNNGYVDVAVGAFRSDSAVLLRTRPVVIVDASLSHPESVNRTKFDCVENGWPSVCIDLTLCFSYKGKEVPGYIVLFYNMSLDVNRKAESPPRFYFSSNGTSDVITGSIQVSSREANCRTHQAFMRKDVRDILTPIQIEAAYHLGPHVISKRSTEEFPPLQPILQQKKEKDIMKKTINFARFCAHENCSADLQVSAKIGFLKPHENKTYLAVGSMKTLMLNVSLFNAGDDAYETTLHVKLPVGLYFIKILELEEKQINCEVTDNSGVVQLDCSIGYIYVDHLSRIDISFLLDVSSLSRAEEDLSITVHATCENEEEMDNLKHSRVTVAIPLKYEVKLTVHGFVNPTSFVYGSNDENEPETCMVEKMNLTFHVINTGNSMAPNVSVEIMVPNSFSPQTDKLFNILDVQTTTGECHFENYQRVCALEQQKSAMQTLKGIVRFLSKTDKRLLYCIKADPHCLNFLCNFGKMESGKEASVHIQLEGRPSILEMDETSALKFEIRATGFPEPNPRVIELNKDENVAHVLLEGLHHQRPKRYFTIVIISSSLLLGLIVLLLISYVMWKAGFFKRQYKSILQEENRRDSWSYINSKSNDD
PREPL inhibitor – human PREPL enzyme inhibition | inhibition, % at 5.96 µM | 320,000 compounds, 0.68% hits | AID 2751 | recombinant PREPL, fluorescence polarization activity-based probe | Q4J6C6; in the data active means inhibition above about 43%;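 further: 0% = enzyme with DMSO and 100% = wells lacking enzyme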
JMJD2C inh – human JMJD2C demethylase inhibition; Q9H3R0; GST-JMJD2C(1-420) H3K9me3 demethylation, DELFIA europium; inhibition, % at 2.35 µM; 330,000 compounds, 0.069% hits; AID 2099;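 active means more than half of a compound's replicate wells show inhibition beyond 50%, single wells judged on their own value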;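 further: signal counts dimethyl H3K9 product captured on neutravidin plate; 0% = median of DMSO wells and 100% = 0.3 times that DMSO median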
The depositor's hits bear a star; i = inactive; ? = inconclusive; nt = no result shown. This is a sample that favours compounds with a hit; in the whole collection about 1.6% have one here.

SMILES	DSG3 Ab inh	GRK2 aptamer HTS	VLA-4 inh	PREPL inhibitor	JMJD2C inh
O=C(CCc1ccccc1Cl)NC1CCCN(c2ccc(C(F)(F)F)cn2)C1 (stereo not drawn)	82*	0	7	3	-7
O=C(C=C(C(=O)c1ccccc1)c1ccccc1)c1ccccc1	97	nt	nt	nt	nt
CC(C)On1c(SCC(=O)N(C)C)nc2ccccc2c1=O	nt	0	-1	5	6
CCOC(=O)c1c(C)nc(C)c2c(=O)oc3ccccc3c12	95*	0	23	4	-2
Cc1sc(NC(=O)CSc2nnc3scc(-c4ccccc4)n23)c(C#N)c1C	84*	7	8	-4	2
COc1ccccc1OCCC(=O)Nc1cccc(S(=O)(=O)N2CCCCC2)c1	107	0	6	5	3
Cc1ccc(OCc2cc(C(=O)N(C)Cc3cnc4ccccn34)no2)cc1C	97	2	3	-23	-2
COc1cccc(NC(=O)CSc2nnc(-c3ccoc3C)n2C)c1	nt	3	2	7	1
CCCc1cc(=O)oc2cc(OC(C)C(=O)NCC3CCC(C(=O)O)CC3)ccc12 (stereo not drawn)	104	0	0	5	i
COc1ccc(OC)c(/C=N/NC(=O)C(=O)N/N=C/c2cc(OC)ccc2OC)c1	54*	0	8	8	2
Cc1ccc(NC(=O)NCCCN2CCCC2=O)c(C)c1	103	2	3	2	-3
CCc1cc2ccccc2nc1SCC(=O)Nc1cc(C)on1	87	0	8	-4	-4
COc1ccc(NC(=O)c2ccc(-c3ccc(OC)cc3)s2)cc1	55*	2	18	9	13
CCN(CC)C(=O)[C@H]1CC(CC(=O)NCC23CC4CC(CC(C4)C2)C3)C(=O)N2CCc3c([nH]c4ccc(OC)cc34)[C@]12C (stereo partly drawn)	100	44*	nt	nt	nt
CCc1cccc(CC)c1NC(=O)COC(=O)c1cccc(-c2ccc(OC(C)=O)cc2)c1	114	100*	-16	15	0
O=C(Nc1ccccc1)c1ccc(C(=O)Nc2ccccc2)nc1	23*	2	12	10	-14
CCOC(=O)Cc1csc(-n2sc3ccccc3c2=O)n1	44*	0	2	4	13
O=C(O)Cn1c(COc2ccc(Cl)cc2)nc2ccccc21	102	0	5	4	3
CN(C)C1=NCCN1CCc1ccc(F)cc1	103	0	46	-2	8
COCCn1cnc2c1c(=O)n(CC(=O)OCC#N)c(=O)n2Cc1ccccc1	105	0	-6	4	5
O=C(Nc1cccc(F)c1)c1c(O)c2cccc3c2n(c1=O)CCC3	nt	78*	7	15	5
O=C(CCC(=O)c1ccccc1)Nc1ccccc1	80*	0	1	-1	7
O=C(CSc1nc2ccccc2o1)Nc1ccc(N2CCOCC2)cc1	107	0	-3	44*	146
CCC(CC)C(=O)Nc1nnc(S(=O)(=O)N2c3ccccc3CC2C)s1 (stereo not drawn)	-14*	1	36	-5	-14
CC(=O)Nc1c(C)ccc(CNC(=O)COc2cc(C)ccc2C)c1C	114	2	1	5	3
SMILES	DSG3 Ab inh	GRK2 aptamer HTS	VLA-4 inh	PREPL inhibitor	JMJD2C inh
Cn1c(C(=O)N2CCC(C(=O)NCc3ccccc3)CC2)cc2sccc21	104	4	8	-4	1
CCOc1cc(CN2CCC(n3nccc3NC(=O)C3CC3)CC2)ccc1O	100	0	3	13	5
CC(=O)Nc1cccc(NC(=O)CSc2nccn2Cc2ccccc2)c1	nt	0	18	-6	2
Cc1ccc(OCC(=O)NC2=NCCS2)cc1	93	0	14	14	0
N[C@@H](C(=O)N[C@@H]1C(=O)N2C(C(=O)O)=C(Cl)CS[C@H]12)c1ccccc1	104	0	14	-5	?
O=C(CSc1nc(-c2ccc(F)cc2)cs1)Nc1ccccn1	44*	0	4	-5	-5
O=C(Nc1nnc(Cc2ccccc2F)s1)Nc1ccccc1F	109	1	14	-7	-1
